The full list was thinned out, with hits kept by preference.
Pf Dd2 growth: qHTS Primary assay for Inhibitors of Plasmodium falciparum Dd2 growth in vitro | P. falciparum Dd2 growth, SYBR Green, 72 h | Potency, µM (doses to about 28.9 µM), actives largely listed as inhibitors | 4.3% of 120,000 active | AID 1347417, 2020; active = well fitted inhibition curve with a large enough effect; also: nearly all actives have a fitted effect of over 65% in size
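Infected erythrocytes (Dd2, 0.3% parasitemia, 2.5% hematocrit final) are added to compound in RPMI-1640/Albumax II medium, grown 72 h at 37C in low oxygen, then lysed with saponin/Triton-X containing SYBR Green and read by fluorescence.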
Of the large screens only hits and unclear results are named; the others gave an inactive call.

CC(C)c1ccc(NC(=O)Cn2cc(S(=O)(=O)N3CCN(c4ccccc4F)CC3)c3ccccc3c2=O)cc1	Pf Dd2 growth 10µM
Cc1ccc(Cl)cc1NC(=O)Cn1c(=O)n(Cc2ccc(C(=O)NCc3ccc4c(c3)OCO4)cc2)c(=O)c2ccccc21	none
CCc1ccc(S(=O)(=O)N2[C@@H]3CC[C@H]2CC(NC(=O)c2ccc(F)cc2)C3)cc1 (some centres undefined)	none
COc1ccc(CNC[C@H]2COCc3nc4cc(F)ccc4n32)cn1	none
COc1ccc2nc(C[C@@H]3C[C@@H](C(C)C)[C@H](CNC(=O)NC4CCCCC4)C=C3C)[nH]c2c1	none
CCOC(=O)C1(Cc2ccc(Cl)cc2)CCNCC1	Pf Dd2 growth 3.55µM
CC(=O)N1CCC(C2CCN(Cc3cc(F)c(F)cc3F)C2)CC1 (centres undefined)	none
Cc1ccccc1-n1c(/C=C/c2ccccc2F)nc2ccccc2c1=O	Pf Dd2 growth 10µM
Cc1cc(N2CCN(CC3(O)CNCCOC3)CC2)n2ncnc2n1 (centres undefined)	none
COc1ccc(CN2CCc3nn(CC(C)C)c(=O)n3CC2)cc1Cn1ccnc1	none
Cc1ccc(-c2noc([C@@H]3C[C@H](NS(=O)(=O)c4ccc(F)cc4)CN3C)n2)cc1	none
CC(C)c1noc(-c2nc(-c3ccc4c(c3)OCO4)no2)n1	none
COc1cc(OC)c(NC(=O)Cn2nc3n(c2=O)CCCCC3)cc1Cl	none
CNC(=O)c1ccc(CSc2nc3cccnc3n2Cc2cccc(F)c2)cc1	none
CC1CCCN(c2ncnc3c2CN(c2ccc(Cl)cc2)C(=O)CN3C)C1 (centres undefined)	Pf Dd2 growth 10µM
O=C1C[C@@H]2CCN(C(=O)c3ccccc3)C[C@@H]2CCN1Cc1cccnc1	none
O=C(Nc1ccccc1)Nc1ccc(-c2nnc3n2CCCC3)cc1	none
COc1ccccc1CNC(=O)c1ccc2c(c1)N(Cc1ccc(C)cc1)CCS2	Pf Dd2 growth 10µM
c1ccc2c(Cc3nnc([C@H]4CCN(CC5CC5)C4)o3)c[nH]c2c1	none
CN1CCCN(C[C@@H]2CN(C(=O)C3(Cn4cccn4)CC3)C[C@@H]2CO)CC1	none
COc1ccc(CC(=O)Nc2ccc3nc(Nc4cccc(Cl)c4)cc(C)c3c2)cc1OC	none
CNC(=O)[C@@H]1C[C@@H](O)CN1C1CCN(C(=O)CC2CCCC2)CC1	none
COCCn1c(SCC(=O)c2c(C)[nH]c3ccccc23)nc2cc(C(=O)NC(C)C)ccc2c1=O	none
CCN(CC)c1ncccc1CNC(=O)COC	none
COc1ccc(CCN2CCCC(CN(C)C(=O)c3cnn(C(C)C)c3)C2)cc1 (centres undefined)	none
COc1ccc(CC(=O)N[C@H]2[C@H](O)[C@H](O)C[C@@H]2c2ccc(C(F)(F)F)cc2)cc1	none
CS(=O)(=O)c1ccc(OCC2(CNC(=O)c3ccc(C#N)cc3)C[C@@H](O)[C@@H](O)C2)cc1 (some centres undefined)	none
COc1cccc(CC(=O)N2CCC3(CC2)CC(N(Cc2ccccc2)C2CC2)CCO3)c1 (centres undefined)	none
Cc1nc(-c2ccc(Cl)cc2)n(Cc2ccc(F)cc2)c(=O)c1CCO	none
O=C1CC(c2ccccc2)N(C(=O)CNC(=O)c2[nH]nc3c2COc2ccccc2-3)CCCCCN1 (centres undefined)	Pf Dd2 growth 2.51µM
O=C(c1cccc(F)c1)N1CCCC(c2noc(COc3ccccc3F)n2)C1 (centres undefined)	none
COc1ccc(-c2nn(-c3ccccc3)cc2CN2CCC(CO)CC2)c(F)c1	none
COc1cccc(CC(=O)NCc2nnc3cc(-c4nc(C5CC5)no4)ccn23)c1	Pf Dd2 growth 6.3µM
Cc1cccc(Cn2c(-c3ccc(Cl)cc3)nc(C)c(CCO)c2=O)c1	none
Cc1ccc2c(c1)SCC(=O)N2CC(=O)N(C)Cc1ccoc1	none
Cn1c(CO[C@H]2CN(Cc3ccc(C#N)cc3)C[C@H]2F)nc2ccccc21	none
FC(F)(F)c1cccc(C2=NOC3(CCN(Cc4ccccc4)CC3)C2)c1	none
CCOC(=O)c1c(NC(=O)c2ccc(F)cc2)sc2c1CCC(CC)C2 (centres undefined)	none
COc1ccccc1C(=O)N1CCC(N2Cc3cnc(C)n3C2=O)CC1	none
COCCNc1nc2cc(-c3nc(-c4cccnn4)no3)ccc2n1C	Pf Dd2 growth 6.3µM
O=C(Nc1cccc(-c2nnc3n2CCCC3)c1)Nc1ccccc1F	none
C[C@H]1[C@@H]2[C@@H](O)C([C@H](C)C(=O)NCCN3CCOCC3)CC[C@@]2(C)CC[C@@H]1NC(=O)c1cncnc1 (some centres undefined)	none
COc1cc(NC(=O)CC2C(=O)NCCN2C(C)C)ccc1NC(=O)C(C)(C)C (centres undefined)	none
Cc1cnc(CCNC(=O)NCc2ccccc2)n1C1CCC1	none
COc1ccc(CNC(=O)CC[C@H]2CNC(=O)[C@@H]3[C@@H](CCN3Cc3ccc(F)cc3)N2C)cc1	none
Cc1cccc(CNC(=O)c2oc3c(c2C)-c2nn(Cc4ccccc4Cl)cc2CC3)c1	none
O=C(Cc1ccccc1)N1CCC2(Cc3ccccc3NC2=O)C1 (centres undefined)	none
CN(C)S(=O)(=O)N1CCOc2ccc(CCC(=O)NCC3CC3)cc2C1	none
